High-throughput results from PubChem BioAssay.
Compounds with a hit are over-represented: about 12% of the library has one in this group of screens.
Cav32 inh – inhibitors of human Cav3.2 T-type calcium channel; Cav3.2-expressing cells, Fluo-4 calcium fluorescence FDSS; stronger effect = lower value; 100,000 compounds, 4% hits; B-score at 10 µM;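 active means single-dose well whose peak fluorescence ratio is a statistical outlier from its plate by either plate-standardised score or position-corrected B-score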
DAT uptake mod – human DAT dopamine uptake with cocaine, either direction | B-score at 10 µM | Q01959 | 110,000 compounds, 1.3% hits | AID 449768 | LLC-PK1 hDAT cells, [14C]-dopamine uptake with cocaine IC80; actives deviate in either direction;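 active means Z score or B-score, a plate-position-corrected score, falls beyond the plate's 99.7% confidence bounds, in either direction; inactive means both scores lie inside the 99.7% bounds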
D1 mod – allosterically modulates the human D1 dopamine receptor; P21728; HEK293 D1, CRE-luciferase, dopamine EC30 potentiation; actives deviate in either direction; B-score at 10 µM; 58,000 compounds, 5.9% hits; AID 641;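 active means luminescence count or its row- and column-corrected plate score outside the 99.7% band of the plate's sample wells, on either side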
PostGolgi yeast – growth inhibition of a yeast mutant, post-Golgi transport screen | post-Golgi transport phenotypic cell assay | inhibition, % at 10 µM | 98,000 compounds, 0.9% hits | AID 739;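 further: yeast cells grown in 1536-well plates; yeast grown about 18 h at 30C before absorbance read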
PostGolgi ctrl – inhibits growth of the yeast control strain; inhibition, % at 10 µM; 98,000 compounds, 5% hits; efflux-deficient yeast background strain, growth absorbance A615, 16 h
PLAP activator – activates human placental alkaline phosphatase; 96,000 compounds, 1.2% hits; activation fold at 20 µM; P05187; purified PLAP enzyme, luminescent substrate read-out; stronger effect = higher value; in the data active means activation fold above about 2
Target sequence (P05187 whole entry, looked up): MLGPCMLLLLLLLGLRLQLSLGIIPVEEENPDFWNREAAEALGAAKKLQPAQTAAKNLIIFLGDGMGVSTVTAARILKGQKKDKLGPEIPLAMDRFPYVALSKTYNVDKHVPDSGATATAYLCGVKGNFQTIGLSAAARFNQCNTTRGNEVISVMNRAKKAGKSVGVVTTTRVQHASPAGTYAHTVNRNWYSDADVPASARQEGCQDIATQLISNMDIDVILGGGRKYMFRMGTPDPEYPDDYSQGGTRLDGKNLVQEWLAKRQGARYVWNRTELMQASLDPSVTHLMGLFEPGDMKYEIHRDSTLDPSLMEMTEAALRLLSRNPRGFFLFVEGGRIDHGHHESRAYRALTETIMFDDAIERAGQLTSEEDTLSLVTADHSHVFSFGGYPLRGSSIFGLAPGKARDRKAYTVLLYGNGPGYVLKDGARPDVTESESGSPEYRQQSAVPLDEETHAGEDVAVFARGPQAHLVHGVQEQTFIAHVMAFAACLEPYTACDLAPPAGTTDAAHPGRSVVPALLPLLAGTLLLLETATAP
A number is an active result. Unless noted, no stated cut-off is given here; in the data, active means inhibition above about 30%; inactive means the rest.

Results for CCOc1ccccc1N1CCN(C(=O)c2cc3c(s2)CCC3)CC1 ?
Cav32 inh: inactive; DAT uptake mod: inactive; D1 mod: inactive; PostGolgi yeast: inactive; PostGolgi ctrl: 40; PLAP activator: inactive

Results for CCOC(=O)c1[nH]c(Cc2[nH]c(C(=O)OCC)c(C)c2CCC(=O)OC)c(CCC(=O)OC)c1C ?
Cav32 inh: -8.41; DAT uptake mod: inactive; D1 mod: inactive; PostGolgi yeast: inactive; PostGolgi ctrl: inactive; PLAP activator: inactive

How did CCOC(=O)N1CCN(C(=O)CN(c2cccc(C(F)(F)F)c2)S(C)(=O)=O)CC1 do in these assays?
Cav32 inh: inactive; DAT uptake mod: -8.7; D1 mod: inactive; PostGolgi yeast: inactive; PostGolgi ctrl: inactive; PLAP activator: inactive

What do the screens show for `COc1ccc2nc(NC(=O)C(NS(=O)(=O)c3cccs3)C(C)C)sc2c1` (stereo not drawn)?
Cav32 inh: inactive; DAT uptake mod: inactive; D1 mod: inactive; PostGolgi yeast: inactive; PostGolgi ctrl: inactive; PLAP activator: 2.2

How did Cc1cccc(-c2c3c(=O)n(C)c(=O)n(C)c3cn2C2CCCCC2)c1 do in these assays?
Cav32 inh: inactive; DAT uptake mod: inactive; PostGolgi yeast: 76; PostGolgi ctrl: inactive; PLAP activator: inactive

How did c1ccc(-c2noc(CSc3nnc(Cc4cccs4)n3-c3ccccc3)n2)cc1 do in these assays?
Cav32 inh: -4.7; DAT uptake mod: inactive; D1 mod: inactive; PostGolgi yeast: inactive; PostGolgi ctrl: inactive

What do the screens show for `O=C(N[C@@H](Cc1ccc(O)cc1)C(=O)O)c1cccnc1`?
Cav32 inh: inactive; DAT uptake mod: inactive

How did CCOC(=O)c1cn2c3c(c(F)c(F)c(F)c3c1=O)SC(N1CCCC1)=N2 do in these assays?
D1 mod: inactive

How did CCOCC(=O)Nc1cc(-c2cn3cccnc3n2)ccc1C do in these assays?
DAT uptake mod: inactive; D1 mod: inactive; PostGolgi yeast: inactive; PostGolgi ctrl: 36; PLAP activator: inactive

Results for CC(NC(=O)/C(C#N)=C/c1cn[nH]c1-c1ccccc1)c1ccccc1 (stereo not drawn) ?
Cav32 inh: inactive; DAT uptake mod: inactive; PostGolgi yeast: inactive; PostGolgi ctrl: inactive; PLAP activator: inactive

What do the screens show for `CCOC(=O)Cn1c(=O)c2c(nc(Br)n2Cc2ccc(Cl)cc2)n(C)c1=O`?
Cav32 inh: inactive; DAT uptake mod: inactive; D1 mod: inactive; PLAP activator: inactive

Results for COc1ccc(CNC(=O)C2CCCN(S(=O)(=O)c3c(C)n[nH]c3C)C2)cc1 (stereo not drawn) ?
Cav32 inh: inactive; DAT uptake mod: inactive; PostGolgi yeast: inactive; PostGolgi ctrl: inactive; PLAP activator: inactive

Results for CC(C)N(Cc1nc(-c2ccccc2)no1)C(=O)c1ccc(Cl)cc1 ?
Cav32 inh: inactive; DAT uptake mod: inactive; D1 mod: inactive; PostGolgi yeast: inactive; PostGolgi ctrl: inactive; PLAP activator: inactive

Results for C/C(=N\NC(=O)c1cccc(F)c1)c1ccc(Br)s1 ?
Cav32 inh: inactive; DAT uptake mod: inactive; PostGolgi yeast: inactive; PostGolgi ctrl: inactive; PLAP activator: inactive

What do the screens show for `O=C(O)CCCNCc1ccccc1F`?
Cav32 inh: inactive; DAT uptake mod: inactive; D1 mod: inactive; PostGolgi yeast: inactive; PostGolgi ctrl: inactive; PLAP activator: inactive

Results for O=C(c1cccs1)N1N=C(c2ccccc2)CC1c1ccccc1 (stereo not drawn) ?
Cav32 inh: inactive; DAT uptake mod: inactive; PostGolgi yeast: inactive; PostGolgi ctrl: 69.0; PLAP activator: inactive

What do the screens show for `COc1ccc(S(=O)(=O)N2CCC(C(=O)Nc3cccc(Cl)c3)CC2)cc1OC`?
Cav32 inh: inactive; DAT uptake mod: inactive; D1 mod: inactive; PostGolgi yeast: inactive; PostGolgi ctrl: inactive; PLAP activator: inactive

What do the screens show for `O=C(O)CC(CCc1ccccc1)OC1OC(CO)C(O)C(O)C1O` (stereo not drawn)?
Cav32 inh: inactive; DAT uptake mod: inactive

How did Clc1ccc(Sc2oc(/C=N/n3cnnc3)cc2Br)cc1 do in these assays?
Cav32 inh: inactive; DAT uptake mod: inactive; D1 mod: inactive; PostGolgi yeast: inactive; PostGolgi ctrl: 47; PLAP activator: inactive

What do the screens show for `CCc1ccc(/C=C2\SC(=S)N(CCCC(=O)Nc3ccccn3)C2=O)cc1`?
Cav32 inh: inactive; DAT uptake mod: inactive; PostGolgi yeast: inactive; PostGolgi ctrl: inactive; PLAP activator: inactive

What do the screens show for `CCOc1ccc2cc(/C=C/C(=O)c3ccco3)c(Cl)nc2c1`?
PostGolgi yeast: inactive; PostGolgi ctrl: inactive; PLAP activator: inactive

Results for O=C1c2ccccc2C(Nc2ccc(Cl)cn2)N1Cc1ccccc1 (stereo not drawn) ?
Cav32 inh: inactive; DAT uptake mod: inactive; PostGolgi yeast: inactive; PostGolgi ctrl: 58; PLAP activator: inactive

Results for Clc1ccc(-c2nc(N3CCCCC3)nc3ccccc23)cc1 ?
Cav32 inh: inactive; DAT uptake mod: inactive

Results for CC(C)CCNc1nc2c(c(=O)n(Cc3cccc(F)c3)c(=O)n2C)n1C ?
Cav32 inh: inactive; DAT uptake mod: inactive; D1 mod: inactive; PostGolgi yeast: inactive; PostGolgi ctrl: 41; PLAP activator: inactive

How did Cc1sc(NC(=O)c2ccco2)c(C(c2cccnc2)N2CCN(c3ccc(F)cc3)CC2)c1C (stereo not drawn) do in these assays?
Cav32 inh: inactive; DAT uptake mod: inactive; D1 mod: -2.99; PostGolgi yeast: inactive; PostGolgi ctrl: inactive; PLAP activator: inactive

Results for CCCN(S(=O)(=O)c1ccc(OCC)cc1)S(=O)(=O)c1cccs1 ?
Cav32 inh: inactive; DAT uptake mod: inactive; D1 mod: inactive; PostGolgi yeast: inactive; PostGolgi ctrl: inactive; PLAP activator: inactive

Results for CC(O)[C@H]1CNC(=O)C(=O)N1CCCCC1CCCCC1 (stereo partly drawn) ?
Cav32 inh: inactive; DAT uptake mod: inactive

Results for O=C(O)c1c(-c2ccccc2)c2oc3ccccc3c2[nH]c1=O ?
Cav32 inh: inactive; DAT uptake mod: inactive; D1 mod: inactive; PostGolgi yeast: inactive; PostGolgi ctrl: inactive; PLAP activator: inactive

How did Cc1cc(C)c2c3c(sc2n1)C(c1cccc(F)c1)C(C#N)=C(N)O3 (stereo not drawn) do in these assays?
Cav32 inh: inactive; DAT uptake mod: inactive; PostGolgi yeast: inactive; PostGolgi ctrl: 73.7; PLAP activator: inactive

Results for N#CC1(C#N)CC(C=O)=C(N)C1(C#N)CC(=O)c1ccc(F)cc1 (stereo not drawn) ?
Cav32 inh: inactive; DAT uptake mod: -2.2; PostGolgi yeast: inactive; PostGolgi ctrl: inactive; PLAP activator: inactive
